Measurements from PubChem BioAssay (Tox21).
Inconclusive results are not listed. A call without a number means that no potency is given here. Active and inactive are the calls of the source. Calls come from the whole dose curve; as a rule, active = well fitted curve in the direction sought with a large enough effect in the signal ratio in the repeat runs (not every such curve was filed as active); inconclusive = weak or mixed curves, or effect the other way; inactive = no such curve, though single readings can be large or run the other way; the % refers to the signal ratio.
Potency is the fitted concentration of half-maximal effect.

These compounds were tested against Estrogen receptor (Homo sapiens) (UniProt P03372) (assay: qHTS assay to identify small molecule antagonists of the estrogen receptor alpha (ER-alpha) signaling pathway (AID 743069)). Settings: HEK293 ER-alpha-UAS-bla, beta-lactamase ratio, antagonist mode; series mostly up to 69.4 µM.
Chain of Estrogen receptor (Homo sapiens) (P03372 whole entry, looked up): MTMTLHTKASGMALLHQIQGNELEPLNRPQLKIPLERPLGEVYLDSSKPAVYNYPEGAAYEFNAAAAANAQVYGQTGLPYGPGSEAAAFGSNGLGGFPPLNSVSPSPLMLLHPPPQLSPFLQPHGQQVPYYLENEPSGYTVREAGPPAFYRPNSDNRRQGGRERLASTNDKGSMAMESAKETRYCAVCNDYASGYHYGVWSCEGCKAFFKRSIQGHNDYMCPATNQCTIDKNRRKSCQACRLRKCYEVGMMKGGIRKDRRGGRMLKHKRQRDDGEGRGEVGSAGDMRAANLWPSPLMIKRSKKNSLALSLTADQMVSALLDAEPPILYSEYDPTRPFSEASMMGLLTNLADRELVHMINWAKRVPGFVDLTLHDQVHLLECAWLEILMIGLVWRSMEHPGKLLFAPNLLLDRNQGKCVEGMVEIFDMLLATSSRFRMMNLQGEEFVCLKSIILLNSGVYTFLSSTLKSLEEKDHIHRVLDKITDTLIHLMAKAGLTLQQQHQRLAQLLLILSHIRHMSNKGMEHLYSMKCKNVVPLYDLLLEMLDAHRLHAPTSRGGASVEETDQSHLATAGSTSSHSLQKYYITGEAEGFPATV
Procedure, shortened: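 In this cell-based reporter format, GripTite HEK293 cells harbouring ER-alpha-UAS-bla were grown overnight with 2% charcoal-stripped FBS, dosed with DMSO-dissolved compounds, then challenged with 17beta-estradiol. After 18 hr at 37C, beta-lactamase activity was detected by FRET fluorescence.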
CC(C)=CC=O was tested, and the Potency was “inactive”. In the case of CC(=O)Nc1ccc(N)cc1, the Potency is reported as “inactive”. O=S1OCCO1 was tested, and the Potency was “inactive”. For CCOC(=O)CC(=O)C(=O)OCC, the Potency was “inactive”. In the case of CC(COc1ccc(C(C)(C)C)cc1)OS(=O)OCCCl (stereo unspecified), the Potency is reported as “inactive”. With CCCOC(=O)c1ccc(C(=O)OCCC)nc1 the Potency was “inactive”. In the case of CCCCCCCCCCCCCCCCBr, the Potency is reported as “inactive”. With OCC1CC=CCC1 (stereo unspecified) the Potency was “inactive”. In the case of COc1cc2ncnc(Nc3ccc(F)c(Cl)c3)c2cc1OCCCN1CCOCC1, the Potency is reported as 16.9 µM [inhibitor] (active). CO[C@H]1C=CO[C@@]2(C)Oc3c(C)c(O)c4c(O)c(c5c(c4c3C2=O)=NC2(CCN(CC(C)C)CC2)N=5)NC(=O)/C(C)=C\C=C/[C@H](C)[C@H](O)[C@@H](C)[C@@H](O)[C@@H](C)[C@H](OC(C)=O)[C@@H]1C was tested, and the Potency was “inactive”. In the case of CCCCCC=CCC=CCCCCCCCC(=O)OCC, the Potency is reported as “inactive”. In the case of COc1cc2c(N3CCN(C(=O)Nc4ccc(OC(C)C)cc4)CC3)ncnc2cc1OCCCN1CCCCC1, the Potency is reported as “inactive”. In the case of CCCCCCCCCCCCCCC[C@H](O)[C@@H](N)CO, the Potency is reported as “inactive”. For O=C(O)c1cccnc1C(=O)O, the Potency was “inactive”. COC(=O)[C@@H]1CC2=CC(=O)CC[C@]2(C)[C@@]23O[C@@H]2C[C@@]2(C)[C@@H](CC[C@@]24CCC(=O)O4)[C@H]13 was tested, and the Potency was “inactive”. For COCC(O)CO (stereo unspecified), the Potency was “inactive”. For CCC(=O)OC/C=C/c1ccccc1, the Potency was “inactive”. In the case of O=C(CCC1CCN(Cc2ccccc2)CC1)c1ccc2c(c1)NCCCC2, the Potency is reported as “inactive”. For O=Cc1c(Cl)cccc1Cl, the Potency was “inactive”. COC(OC)(C(=O)c1ccccc1)c1ccccc1 was tested, and the Potency was “inactive”. For CC(C)CCCC(=O)O, the Potency was “inactive”.
